# Among all 2,200 compounds or so, about 480 (22%) were called active. How the calls were made is not given here. A selection follows. A call without a number means that no potency is given here. Potency and affinity values are given separately.
# Assay: S. Typhimurium GFP fluorescence dose response in modified counterscreen for PhoP regulon inhibitor project (AID 1981)
# Conditions: 4 h; series mostly up to 150 µM
row,Compound,outcome
1,C=CCn1c(SCC(=O)Nc2nnc(CC)s2)nnc1-c1cccnc1,inactive
2,Cc1ccc(C)c(NC(=O)C(Sc2nnc(-c3cccs3)o2)c2ccccc2)c1 (centres undefined),inactive
3,CN(c1ccccc1)S(=O)(=O)c1ccc(C(=O)Nc2nnc(-c3ccc(F)cc3)o2)cc1,inactive
4,Cc1cc(-c2c(C)n([O-])c(C)c(C)[n+]2=O)ccc1F,inactive
5,COc1cc(C(=O)NC(=S)Nc2ccc3oc(=O)ccc3c2)cc(OC)c1OC,inactive
6,CC1(C)CC(=O)C2=C(C1)OC1=C(C(=O)CC(C)(C)C1)C2c1ccc(O)cc1O,inactive
7,Cc1cc(Nc2ccccc2F)n2ncnc2n1,inactive
8,C/C(=N\N=C(/N)SC1CC(=O)N(c2cccc(Cl)c2)C1=O)c1cccs1 (centres undefined),inactive
9,CCCCCCNCc1cccc(Br)c1,inactive
10,Cc1ccccc1NC(=O)Nc1cccs1,inactive
11,O=C(c1cc(-c2cccs2)nc2ccccc12)N1CCN(c2ccccc2O)CC1,inactive
12,CCC1=NNc2cccc3c(OC)ccc1c23,inactive
13,O=C1Nc2ccccc2C12OCC1(CO2)COC2(OC1)C(=O)Nc1ccccc12 (centres undefined),inactive
14,Cc1ccc2nc(SCC(=O)NCc3ccco3)[nH]c2c1,inactive
15,Cc1ccc(C(C)C)c(OCC(=O)N2CCN(Cc3nc4cc([N+](=O)[O-])ccc4n3C)CC2)c1,inactive
16,Cc1cc(C)cc(-n2nc(C)cc2N)c1,inactive
17,CCCN1C(=O)SC(CC(=O)Nc2ccc(Br)cc2)C1=O (centres undefined),inactive
18,Cn1c(NCc2cccs2)nc2ccccc21,inactive
19,CC(C)[C@@H]1CC[C@@H](C)C[C@H]1OC(=O)C[n+]1cc(-c2ccc(Cl)cc2)n2c1CCCCC2,inactive
20,CC1CCC(C(C)C)C(OC(=O)Cn2c(-c3ccc(Cl)cc3)[n+](C)c3ccccc32)C1 (centres undefined),inactive
21,NC[C@@]12CCCC1C1CCC2C1 (some centres undefined),inactive
22,CN(C)S(=O)(=O)Oc1ccsc1C(=O)Nc1ccccc1Cl,inactive
23,COC(=O)c1cccc(NC(=O)CCCOc2ccccc2)c1,inactive
24,O=C(CSC1CC(=O)N(CCc2ccccc2)C1=O)Nc1cccc(Cl)c1 (centres undefined),inactive
25,Nc1ccc2nc(SCC(=O)Nc3ccc(N4CCOCC4)c(Cl)c3)sc2c1,inactive
26,Cc1cccc(NC(=O)CCC(=O)OCc2ccc(Br)cc2)c1,inactive
27,Cc1nc2ccccc2n1CC(=O)N/N=C\C=C\c1ccccc1,inactive

row,Compound,outcome
1,O=C(CCN1C(=O)c2ccccc2C1=O)Nc1ccc(-c2cn3ccsc3n2)cc1,inactive
2,CC(C)(C)n1ncc2c(=O)n(CC(=O)Nc3ccc4c(c3)OCO4)cnc21,inactive
3,O=C1NC(=Nc2ccccc2)/C(=C/c2ccco2)S1,inactive
4,COC(=O)c1ccc(CSc2nnnn2-c2ccccc2)o1,inactive
5,O=C1c2ccccc2C(=O)N1CCCc1nc(-c2ccccn2)no1,inactive
6,O=C(/C=C/c1ccccc1)N/C(=C/c1ccccc1)C(=O)N1CCOCC1,inactive
7,C=CCOc1ccc(Br)cc1/C=N/O,inactive
8,CCCOc1ccc(Br)cc1CSC(=N)N,inactive
9,COC(=O)c1ccc(NC(=O)c2ccc(N(C)S(C)(=O)=O)cc2)cc1,inactive
10,CC1CCCCN1CCNS(=O)(=O)c1ccc2c(c1)oc(=O)n2C (centres undefined),inactive
11,O=C1NC2=C(CCc3ccccc32)C(c2ccc(Br)cc2)N1 (centres undefined),inactive
12,Cc1ccccc1NC(=O)c1ccc(-n2cncn2)nc1,inactive
13,CCc1nc2ccccc2c2nc3ccccc3n12,inactive
14,CCOC(=O)CC(=O)CSc1nc2c(c(C)c1C#N)CCC2,inactive
15,N/C(=N\c1nc2ccccc2o1)NC(=O)c1ccccc1F,inactive
16,CC1C(=O)NN=C1C(=O)N/N=C\c1ccc(O)cc1O (centres undefined),inactive
17,CC(=O)Nc1cc(N=Cc2ccc(O)cc2O)c(Cl)cc1Cl,inactive
18,O=C(N/N=C/c1ccc(O)cc1O)/C(=C/c1ccccc1)CCO,inactive
19,Oc1ccc(/C=N/n2cnn(Cc3ccccc3Cl)c2=S)c(O)c1,inactive
20,Oc1ccc(/C=N/NC2=NCCCCC2)c(O)c1,inactive
21,Cc1ccc2nc(SCCCCOc3ccccc3)[nH]c2c1,inactive
22,CCOC(=O)CN1C(=O)C(C)(C)Oc2ccc(C(=O)Nc3ccccc3OC)cc21,inactive
23,O=C(Nc1cc(C(F)(F)F)ccc1N1CCOCC1)c1ccc(Br)o1,inactive
24,COc1ccc(C)cc1NC(=O)C(Sc1nnc(-c2ccncc2)n1-c1ccc(Cl)cc1)c1ccccc1 (centres undefined),inactive
25,Cc1ccc(N=Cc2sc(O)c3ccccc23)cc1,inactive
26,O=C1CSC(=S)N1c1ccc(F)cc1,inactive
27,CC(=O)Nc1nc(-c2ccc(Cl)cc2)nc(C)c1C(C)=O,inactive
